Assay results published in PubChem BioAssay AID2732 (Emory University Molecular Libraries Screening Center, 2010).
The whole screen tested about 220,000 compounds, of which about 8,200 (3.7%) were called active. The full list was thinned out, with actives kept by preference. A number with no mark means an inactive call.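 The calls were made as follows: active = compounds that reduced the stress-induced luciferase reporter signal by more than about 70% of percent inhibition (limit read from the data); inactive = the rest.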

assay: blockers of ER-stress CHOP reporter expression – cell-based, unfolded protein response, luciferase reporter, primary screen (AID 2732); conditions: CHO-K1 CHOP-promoter luciferase, tunicamycin-induced, 15-18 h; at 10 µM; hits give high values;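 also: 0% = tunicamycin plus vehicle and 100% = wells without tunicamycin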

Row | Compound | inhibition
1 | CCN1CCN(C(c2cccnc2)c2cc(Cl)c3cccnc3c2O)CC1 (stereo unspecified) | -101%
2 | CCOC(=O)c1c(NC(=O)C2CCN(S(=O)(=O)c3ccc(Cl)cc3)CC2)sc2c1CCCC2 | 15.6%
3 | COC(=O)c1c(C(=O)OC)c2n(c1C)CCS2 | 14.2%
4 | COC(=O)c1ccc(S(=O)(=O)NCc2ccccc2)n1C | 15.6%
5 | CCOc1ccc2sc(NS(=O)(=O)c3ccc(N)cc3)nc2c1 | 5.24%
6 | O=C(Nc1ccccc1N1CCCCC1)c1ccc2nccnc2c1 | 79% (active)
7 | O=C(CSc1nc2ccc([N+](=O)[O-])cc2[nH]1)c1ccc(Cl)cc1 | 78.4% (active)
8 | Nc1nc(SCc2ccccc2Cl)n[nH]1 | 6.63%
9 | CCOC(=O)c1nnn2c1nc(N1CCN(c3ccccc3)CC1)c1ccccc12 | 4.43%
10 | CCOC(=O)N1CCN(CC(=O)Nc2cc(C)nn2-c2nc3ccccc3s2)CC1 | -20.6%
11 | CCCCCCCCCCCCN1C(=O)CSC1c1cccnc1 (stereo unspecified) | 28.5%
12 | O=C(NCc1csc(-c2cccs2)n1)C1CC1 | 21.8%
13 | S=c1[nH]nc(-c2cc(-c3ccccc3)n[nH]2)n1/N=C/c1c2ccccc2cc2ccccc12 | 74% (active)
14 | CNC(=O)c1csc(Cc2c(Cl)sc3ccc(Cl)cc23)n1 | 30.4%
15 | COc1ccc2[nH]cc(/C=C(/C#N)S(=O)(=O)c3ccccc3)c2c1 | 70.3% (active)
16 | CCCCN1CCNC1=S | 11%
17 | Cc1nc2cccnc2nc1C | -3.08%
18 | Cc1ccc(-n2nc3cc(Cl)c(NC(=O)c4ccco4)cc3n2)cc1 | -26.1%
19 | COc1cccc(NC(=O)c2ccc(S(=O)(=O)N(C)C)cc2)c1 | -15.2%
20 | CCOC(=O)c1c(NC(=O)c2ccc(Br)o2)sc2c1CCCC2 | 22.6%
21 | CCC/C(C)=N\Nc1nc2c(c(=O)n(C)c(=O)n2C)n1C | 6.66%
22 | CC1CCc2sc(C(=O)N/N=C/C3CCCCC3)cc2C1 (stereo unspecified) | 71.4% (active)
23 | C=CCn1c(SCn2nnc3ccccc3c2=O)nnc1-c1ccc(Cl)cc1 | 17.8%
24 | Cc1ccccc1NC(=S)Nc1cccc([N+](=O)[O-])c1 | 4.63%

Row | Compound | inhibition
25 | Cc1ccc(C(c2nnnn2CS(=O)(=O)c2ccc(C)cc2)N2CCC(C(N)=O)CC2)cc1 (stereo unspecified) | 33.9%
26 | COc1ccccc1NC(=O)c1cc(Cl)nc2ccccc12 | 11.8%
27 | CCOC(=O)Cc1cc(=O)[nH]c(/N=C(\N)Nc2ccc(OC)cc2)n1 | -6.01%
28 | Cc1ccc(-c2ccnc3nc(Sc4ncc(C(F)(F)F)cc4Cl)nn23)cc1 | 81.4% (active)
29 | CCS(=O)(=O)c1cc([N+](=O)[O-])c(Sc2ccccc2N)s1 | -0.04%
30 | Cc1nn2c(NCCN(C)C)c3c(nc2c1-c1ccccc1)CCC3 | -22%
31 | COc1cc(NC(=O)c2ccc(CNc3c(N4CCCC4)c(=O)c3=O)cc2)cc(OC)c1OC | -0.87%
32 | CCOc1ccc(C2NC(=S)NC3=C2CCc2ccccc23)cc1 (stereo unspecified) | -10.8%
33 | COC(=O)c1scc(S(=O)(=O)C(C)(C)C)c1-n1cccc1 | 6.86%
34 | O=C(NCCc1ccccc1)Oc1ccc(Cl)cc1 | -12.7%
35 | C=C(C)C(=O)O[C@H]1C/C(C)=C\C(=O)/C=C(\C)[C@H](O)[C@@H]2OC(=O)C(=C)[C@@H]21 | 107% (active)
36 | CC1(C)CCSC(/C=C/c2ccccc2)=N1 | -147%
37 | Cc1cccc(Cn2c(N3CCN(c4ccccc4)CC3)nc3c2c(=O)n(C)c(=O)n3C)c1 | 40.4%
38 | CCOC(=O)c1sc2nc(CSc3ccccc3)[nH]c(=O)c2c1C | 63.4%
39 | N#Cc1ccc(C(=O)Nc2nc(-c3cccs3)c(C(=O)C(F)(F)F)s2)cc1 | 74.7% (active)
40 | CCC(C)(C)NC(=O)C(c1ccc(O)cc1)N(C(=O)Cn1nnc2ccccc21)c1ccc(NC(C)=O)cc1 (stereo unspecified) | 4.95%
41 | Cc1noc(C)c1COc1ccc2ccc(=O)oc2c1 | 2.13%
42 | Cc1ccsc1/C=N/Nc1ccc(Cl)nn1 | 65.5%
43 | CC1CC(=O)Nc2ccccc2N1S(=O)(=O)c1cccs1 (stereo unspecified) | 4.64%
44 | CC1=NN(C(=O)c2ccccc2Br)C(O)(c2cccnc2)C1 (stereo unspecified) | -24.4%
45 | Cc1ccc(S(=O)(=O)NC(=O)Nc2nc(-c3ccc(F)c(F)c3)cs2)cc1 | 1.74%
46 | Cc1cc2cc3c(cc2nc1SCC(=O)Nc1c(C)cccc1C)CCC3 | 79.2% (active)
47 | NC1=NC(=O)C(Cc2cccc(Cl)c2Cl)S1 (stereo unspecified) | -11.3%
48 | Cn1c2c(c(=O)n(C)c1=O)C(c1cccc(F)c1)C(C#N)=C(N)O2 (stereo unspecified) | 6.57%

Row | Compound | inhibition
49 | CSc1nc2ccc(S(=O)(=O)N3CCc4ccccc43)cc2s1 | 71% (active)
50 | COc1ccc(OC)c(/C=N/NC(=O)CSc2nnc(C)n2-c2ccccc2)c1 | -5.53%
51 | NNC(=O)c1oc2nc(-c3ccccc3)cc(-c3ccco3)c2c1N | -41.2%
52 | COc1cccc(C2c3[nH]c4ccccc4c3CCN2Cc2cccc(C)n2)c1 (stereo unspecified) | 8.45%
53 | CSc1nc(-c2ccco2)nn1C(=O)c1ccccc1Cl | 78.2% (active)
54 | O=C(NNC(=S)Nc1ccc(F)cc1)[C@H]1C[C@@H]1c1ccccc1 | 5.39%
55 | Cc1ccc(S(=O)(=O)/N=C(/NC(=S)Nc2c(C)n(C)n(-c3ccccc3)c2=O)c2ccccc2)cc1 | 5.21%
56 | CC(=O)Nc1nc2ccccc2n1Cc1ccc(C)cc1 | -14.1%
57 | O=C(Nc1ccc2oc(-c3ccc4ccccc4c3)nc2c1)c1cccs1 | -26.2%
58 | O=C(Cc1ccccc1)N/N=C/c1ccc(Cl)cc1Cl | -13.9%
59 | CCOC(=O)C1=C(c2ccc(OC)cc2)C(=O)c2ccccc2C1=O | 102% (active)
60 | Cc1cc(NC(=O)/C=C/C(=O)N(CC(=O)NC2CCCC2)c2ccc(F)cc2)no1 | -11.4%
61 | Cc1cc(C)nc(Nc2cc([N+](=O)[O-])ccc2C)n1 | 0.9%
62 | S=c1[nH]nc(-c2ccccc2)n1/N=C/c1c[nH]c2ccccc12 | 30.5%
63 | O=C(O)CC12CC3CC(C1)CC(n1ncc(NCc4ccc(F)cc4)c(Cl)c1=O)(C3)C2 | -5.94%
64 | O=c1oc2ccccc2cc1-c1csc(Nc2ccc(O)cc2)n1 | -72.5%
65 | O=C(CNC(=O)c1cc(=O)[nH]c2ccccc12)Nc1ccc(F)c(F)c1 | -18.5%
66 | COc1cc(CN(C)Cc2nc3cc(C(F)(F)F)ccc3c(=O)[nH]2)ccc1OC(F)F | 34.5%
67 | COc1cc(/C=N/O)cc(Br)c1OCc1cccc(Cl)c1 | 108% (active)
68 | N#Cc1c(C(F)(F)F)cc(-c2cccs2)nc1N1CCCCC1 | 12.1%
69 | Cc1nc(=O)c(-c2ccccc2)c(C)n1-c1ccc(Br)cc1 | 3.14%
70 | CC(Sc1nc2c([nH]c3ccccc32)c(=O)n1C)c1ccccc1 (stereo unspecified) | 94.8% (active)
71 | FC(F)(F)c1nc(-c2ccccc2)ncc1-c1nnnn1-c1ccccc1 | 49.3%
72 | CCOc1c(Cl)cc(/C=N/O)cc1OC | 10.4%

Row | Compound | inhibition
73 | Cc1nc(Cl)c(C#N)c2c1CCCC2 | 18.3%
74 | C=CCOC(=O)C1=C(C)NC(C)=C(C(=O)OCC=C)C1c1cccs1 | 86.8% (active)
75 | COc1cccc(NS(=O)(=O)c2ccc3[nH]cc(C(=O)NCCCOC(C)C)c(=O)c3c2)c1 | -0.02%
76 | CN(C)S(=O)(=O)c1cccc(-c2nn(-c3ccccc3)cc2/C=C2\SC(=S)N(CC(=O)O)C2=O)c1 | 4.39%
77 | O=C(O)C1CCN(C(=O)c2cc(F)cc3c2OCOC3)CC1 | 12.2%
78 | Cc1ccc(NC(=O)/C(=C\c2ccccc2)NC(=O)c2ccco2)cc1 | 10.2%
79 | O=C(N/N=C/c1ccco1)c1csc2c1CCCC2 | -20.7%
80 | O=c1[nH]c2ccccc2n2c(-c3ccccc3)nnc12 | 10.4%
81 | C#CCNc1nc(C(C)C)nc2c1nnn2Cc1ccccc1F | 89.8% (active)
82 | S=c1[nH]nc(-c2cccs2)n1/N=C/c1cn(-c2ccccc2)nc1-c1ccc(Cl)cc1 | 57.5%
83 | CC(O)c1nc2c(c(=O)n(C)c(=O)n2C)n1C (stereo unspecified) | 10.6%
84 | CCC(C(=O)OCC(=O)Nc1ccc(C(=O)Nc2ccc(OC)cc2)cc1)c1ccccc1 (stereo unspecified) | 89.3% (active)
85 | COc1ccc(C(C)=O)cc1COc1ccc(Cl)c(C)c1 | 5.12%
86 | Cc1ccccc1-c1n[nH]c(=S)n1/N=C/c1ccc(-c2ccccc2Br)o1 | 72.8% (active)
87 | CCCN(CCC)S(=O)(=O)c1ccc(C(=O)N2CC3CCC(CC3)C2)cc1 | 5.98%
88 | CC(NC(=O)c1cc(-c2ccccc2)on1)c1ccccc1 (stereo unspecified) | 58.1%
89 | CN1CCc2ccccc2C1Cc1ccccc1NC(=O)c1sc2ccccc2c1Cl (stereo unspecified) | 24.9%
90 | Cc1ccc(CSc2nnc(-c3cnccn3)n2C)cc1 | -17.8%
91 | COc1ccc(N(Cc2ccccc2)S(=O)(=O)c2cccc(C(=O)O)c2)cc1 | 3.03%
92 | O=c1[nH][nH]c(=O)c2cc(N3CCCC3)ccc12 | 2.26%
93 | CCC1S/C(=N/N=C/c2ccco2)NC1=O (stereo unspecified) | 40.4%
94 | Cc1ccc(-c2nc(SCC(=O)Nc3ccccc3OC(F)F)c3c(C)c(C(=O)O)sc3n2)cc1 | 101% (active)
95 | CC(=O)Nc1ccc(C(=O)CSc2nc3ccc(C)cc3[nH]2)cc1 | 37.2%
96 | Cc1cc(C)cc(OCC(=O)Nc2nc3ccc([N+](=O)[O-])cc3s2)c1 | 89.4% (active)
